# Pf growth 96h: inhibits malaria parasite growth, 96 h; P. falciparum luciferase reporter growth, 96 h; Potency, µM (doses to about 28.7 µM), for inactives: at the highest dose activity change, negative = inhibition, actives largely listed as inhibitors; 320,000 tested, 6.9% active; AID 504834; also: potency is read from the fitted curve at half-maximal effect; % is scaled to controls: 0 for no effect and ±100 for the full control effect
#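 Compounds incubated with erythrocytes infected by luciferase-expressing P. falciparum (2% hematocrit, 0.05% parasitemia final) for 96 hours, 37 C in 5% CO2. Growth inhibition scored as decreased luciferase luminescence.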
# NS1 inh: influenza NS1 inhibition | Potency, µM (top dose mostly 46.1 µM), for the others: at the top dose activity, positive = more growth | 270,000 tested, 0.4% active; calls by dose curve; also: potency is read from the fitted curve at half-maximal effect; actives are rising curves; nearly all actives have a fitted effect of over 50% in size
#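 OD600 was taken as the measure of yeast growth restored by compound in an NS1-expressing S. cerevisiae strain. Cells had been washed out of glucose medium and diluted 1:100 into galactose -URA medium, pH 6.0.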
# CHX counter: counter-screen hit for Shiga toxin inhibitors, cycloheximide; 300,000 tested, 12% active; cell reporter, cycloheximide protein synthesis inhibition counterscreen; max response, %; AID 2314; in the data active = max response mostly above about 13%, no sharp cut-off; inactive = mostly below about 14%; also: read at 38.3 µM for the half of the compounds with a filed dose; 0% is about no effect
# Shiga inhibitor: blocks Shiga toxin action in Vero cells. AID 2315. 290,000 tested, 9.2% active. Vero cells, Shiga toxin protein synthesis inhibition reporter. inhibition, % at 38.7 µM; in the data active = inhibition mostly above about 28%, no sharp cut-off; inactive = mostly below about 43%; also: 0% is about no effect
# Pf growth 48h: inhibits P. falciparum growth in the first generation, 48 h; Potency, µM (doses to about 28.7 µM), for the others: top-dose activity change, negative = inhibition, most hits filed as inhibitors; 310,000 tested, 5.9% active; P. falciparum luciferase growth in erythrocytes, 48 h; also: potency is read from the fitted curve at half-maximal effect; % is scaled to controls: 0 for no effect and ±100 for the full control effect
#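 Read-out is firefly luciferase luminescence from an integrated reporter in P. falciparum, so falling signal marks reduced parasite growth. Infected erythrocytes were at 2% hematocrit and 0.1% parasitemia (final) in Albumax-supplemented RPMI 1640.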
# Sm TGR inh: S. mansoni TGR enzyme inhibition; Q962Y6; purified TGR, DTNB reduction, TNB absorbance 405 nm; Potency, µM (highest dose often 114 µM), for inactives: top-dose activity change, negative = inhibition, hits mostly inhibitors; 360,000 tested, 3% active; also: potency is read from the fitted curve at half-maximal effect; % is scaled to controls: 0 for no effect and ±100 for the full control effect; nearly all actives have a fitted effect of over 60% in size
#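 First, TGR (20 nM dispensed) and NADPH were mixed with compound. Second, a 15 min room-temperature incubation followed. Third, further NADPH and then DTNB were added to start the reaction. Finally, TNB absorbance was monitored kinetically.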
# Numbers without * were called inactive; i = inactive; u = inconclusive; x = no result shown; + = active, no number. This is a sample that favours compounds with a hit; in the whole collection about 21% have one here. Unless noted, calls follow the shape of the dose curve; as a rule, active = well fitted curve in the direction sought with a large enough effect; inconclusive = small, poorly fitted or top-dose-only effect, or another doubt; inactive = no such curve, though single readings can be large; an effect the other way counts as inactive or inconclusive.
SMILES,Pf growth 96h,NS1 inh,CHX counter,Shiga inhibitor,Pf growth 48h,Sm TGR inh
c1ccc(Nc2ccccc2Nc2ccccn2)nc1,19.9%,-0.7%,0.3,5.6,u,-6.3%
CN(c1ccccc1)S(=O)(=O)c1ccc(NC(=O)c2ccccc2)cc1,2.3%,-44.1%,15.1,+,-14.5%,2.1%
C=CCOc1c(Cl)cc(C2NC(=O)NC(C)=C2C(=O)OC)cc1Cl (stereo unspecified),x,3.5%,-4.0,-6.0,9.28µM*,-3.6%
CC(C)(C)c1csc(NC(=O)c2ccc(Cl)s2)n1,x,-62.4%,62.8*,102.6*,3.7µM*,-3.0%
Fc1ccc(NC(=S)Nc2ccc(Br)cc2)cc1,u,-49.9%,33.4*,5.3,19.8%,u
Cc1ccc(S(=O)(=O)n2nc(C)c(S(=O)(=O)N3CCCCCC3)c2C)cc1C,x,x,x,x,x,2.5%
CC(=O)c1ccc(OCCCC(=O)NNC(=O)c2ccccn2)cc1,u,x,x,x,u,1.7%
CN(C)c1ccc(/C=N/NC(=O)c2ccc(Cl)cc2)cc1,78.8%,-18.9%,2.4,18.2*,34.7%,-0.5%
COc1ccc(CNc2ccccc2SC)cc1OC,-52.3%,-4.3%,36.6*,33.2,x,6.0%
CCC(=O)c1ccc(N2CCN(S(=O)(=O)c3ccccc3)CC2)c(F)c1,9.28µM*,-2.0%,44.0*,-16.4,-5.4%,11.7%
CCN(c1ccccc1)S(=O)(=O)c1ccc(C(=O)Nc2ccccn2)cc1,-47.6%,x,x,x,u,-0.7%
Cc1ccc(C(=O)Cn2nnc3ccccc32)cc1,11.7µM*,1.5%,37.5*,65.6*,137.4%,4.7%
COc1cc(CNCCCN2CCOCC2)ccc1OCC(=O)Nc1cccc(C(F)(F)F)c1,u,16.8%,0.4,-19.9,1.85µM*,-18.2%
COc1ccc(-c2cc3nc(-c4ccccc4)cc(N4CCC(O)CC4)n3n2)cc1,-15.4%,-1.0%,2.9,12.1,10.4µM*,11.7%
CCc1ccc(S(=O)(=O)Nc2ccc(-c3ccc4nncn4n3)cc2)s1,u,x,x,x,42.1%,-2.1%
O=C(O)C1(S(=O)(=O)c2ccc(Cl)cc2)CCC1,49.7%,-9.5%,-4.6,-15.2,30.4%,-7.3%
Cc1cc(=O)[nH]c(SCC(=O)Nc2c(C)n(C)n(-c3ccccc3)c2=O)n1,-12.0%,x,x,x,-9.5%,3.4%
Cc1ccc(C)c(OCCCC(=O)N2CCOCC2)c1,27.7%,-0.9%,27.3*,44.2*,45.9%,9.8%
COc1ccc(/C=C2/CCc3ccccc3C2=O)cc1OC,u,-18.4%,74.0*,73.9*,95.0%,-0.9%
Cc1cc(C(=O)COc2cccnc2[N+](=O)[O-])c(C)n1-c1ccccc1,63.8%,8.1%,58.9*,55.5*,50.5%,-20.9%
COc1ccc(Cl)cc1NC(=O)c1cc(S(=O)(=O)N2CCc3ccccc32)cn1C,x,x,x,x,x,1.7%
O=[N+]([O-])c1cccc(S(=O)(=O)NCCCN2CCOCC2)c1,-6.2%,u,3.1,5.4,21.0%,3.6%
COc1ccc2c(c1)Cc1sc(NC(=O)c3ccccc3C)nc1-2,x,x,x,x,x,-6.7%
COc1cc(OC)c(NC(=O)C(c2ccccc2)N2Cc3ccccc3C2=O)cc1Cl (stereo unspecified),x,x,x,x,x,1.0%
Nc1c(C(=O)Nc2ccc(S(=O)(=O)N3CCCC3)cc2)sc2nc3ccc(OC(F)(F)F)cc3cc12,200.0%,6.7%,6.6,2.9,10.4µM*,-3.9%
SMILES,Pf growth 96h,NS1 inh,CHX counter,Shiga inhibitor,Pf growth 48h,Sm TGR inh
OCC[C@H]1C[C@@H](O)[C@H](O)[C@]2(CCCCO2)O1,49.8%,-4.9%,-3.9,3.6,7.0%,-2.5%
Cc1ccc(C)c(NC(=O)c2ccccn2)c1,x,-13.7%,31.6*,47.3*,128.3%,-6.0%
O=C(NC1CCCCCC1)c1ccco1,u,-6.8%,12.1*,10.3,17.9%,-2.2%
CC1CCN(S(=O)(=O)c2cc(C(=O)NCCc3ccccc3)n(C)c2)CC1,x,x,x,x,x,1.8%
NS(=O)(=O)c1cccc(NC(=O)Cn2cnc3ccccc3c2=O)c1,x,-5.9%,-5.1,-4.2,3.9%,1.8%
COc1cccc(C(=O)Nc2ccc3[nH]ncc3c2)c1,u,0.5%,24.3*,23.3,170.2%,-22.5%
Cc1ccc(S(=O)(=O)N2CCC(C(=O)NC3CCCC3)CC2)cc1Cl,1.31µM*,-14.8%,-4.6,-5.2,u,4.4%
CC(=O)c1cnc2c(-c3ccccc3)c(-c3ccccc3)nn2c1C,u,-3.6%,-2.1,-5.5,-11.1%,5.9%
COc1ccc(C(=O)CN2CCN(S(=O)(=O)c3ccc(F)cc3)CC2)cc1,x,x,x,x,x,-29.3%
COc1cccc(CC(=O)Nc2nc(-c3cccnc3)cs2)c1,u,2.3%,0.5,-15.0,-21.2%,-7.2%
CCOc1ccc(NC(=O)C2CCC(CNc3c(N4CCCCC4)c(=O)c3=O)CC2)cc1 (stereo unspecified),5.86µM*,-5.6%,0.7,-9.9,6.57µM*,10.2%
COc1ccc(-c2cn3ccc4ccccc4c3n2)cc1,150.2%,3.2%,37.0*,63.8*,i,-16.6%
S=C(Nc1ccc(Cl)cc1)NC1CC2CCCC(C1)N2C1CCCC1 (stereo unspecified),11.7µM*,5.3%,-1.5,28.6,10.4µM*,-22.3%
O=C(Nc1cccc(-c2nc3cccnc3s2)c1)c1ccc(Cl)nc1,u,1.6%,6.7,21.5,u,1.7%
CC(=O)c1cccc(NC(=O)C(CC(C)C)NC(=O)C2CCCCC2)c1 (stereo unspecified),-3.8%,x,-0.7,11.9,5.86µM*,-16.2%
Cc1cccc(N2CCN(CC(=O)Nc3ccc(S(=O)(=O)N4CCOCC4)cc3)CC2)c1C,5.0%,-22.3%,-2.2,2.0,u,-4.8%
COc1cc(/C=N/NS(=O)(=O)c2ccc(C)cc2)ccc1OCc1ccc(C(=O)O)cc1,-6.1%,x,42.2*,145.6*,i,-11.9%
CCc1ccc(NC(=O)CC2C(=O)N(c3ccc(OC)cc3)C(=O)N2Cc2cccs2)cc1 (stereo unspecified),x,x,x,x,x,0.9%
CC1=NN(/C(=N\c2nnc(C)s2)Nc2ccc(C(C)(C)C)cc2)[C@H](c2ccc(C)cc2)S1,6.57µM*,-11.2%,10.2,27.2*,4.15µM*,-1.3%
CCOc1ccccc1CNc1nc2ccccc2n1C,3.0%,0.8%,6.9,10.0,-29.4%,-31.5%
O=c1cc(O)c(-c2ccc(Cl)c(Cl)c2)c(Cl)[nH]1,0.1%,x,-2.0,4.2,-0.9%,-0.2%
CCOc1ccc(NC(=O)CSc2nc3c(c(=O)[nH]2)CCCC3)cc1,x,x,x,x,x,2.5%
